# Data reported in PubChem BioAssay AID743445 (Broad Institute, 2014).
# Hit rate of the full screen: of about 310,000 compounds, about 1,700 (0.55%) were called active. Cut-off read from the data, not from the text of the source: active = inhibition above about 50%; inactive = the rest. The entries come from a sample that favours actives as a whole.
# Molecular target: Histone-lysine N-methyltransferase NSD2 (Homo sapiens) (UniProt O96028)
# Test: NSD2 histone methyltransferase inhibitors, primary screen, biochemical, AlphaScreen, single concentration, set 2 (AID 743445)
# Conditions: NSD2 peptide methylation, 120 min, at 12.5 µM, stronger effect = higher value
# Sequence of Histone-lysine N-methyltransferase NSD2 (Homo sapiens) (O96028 whole entry, looked up): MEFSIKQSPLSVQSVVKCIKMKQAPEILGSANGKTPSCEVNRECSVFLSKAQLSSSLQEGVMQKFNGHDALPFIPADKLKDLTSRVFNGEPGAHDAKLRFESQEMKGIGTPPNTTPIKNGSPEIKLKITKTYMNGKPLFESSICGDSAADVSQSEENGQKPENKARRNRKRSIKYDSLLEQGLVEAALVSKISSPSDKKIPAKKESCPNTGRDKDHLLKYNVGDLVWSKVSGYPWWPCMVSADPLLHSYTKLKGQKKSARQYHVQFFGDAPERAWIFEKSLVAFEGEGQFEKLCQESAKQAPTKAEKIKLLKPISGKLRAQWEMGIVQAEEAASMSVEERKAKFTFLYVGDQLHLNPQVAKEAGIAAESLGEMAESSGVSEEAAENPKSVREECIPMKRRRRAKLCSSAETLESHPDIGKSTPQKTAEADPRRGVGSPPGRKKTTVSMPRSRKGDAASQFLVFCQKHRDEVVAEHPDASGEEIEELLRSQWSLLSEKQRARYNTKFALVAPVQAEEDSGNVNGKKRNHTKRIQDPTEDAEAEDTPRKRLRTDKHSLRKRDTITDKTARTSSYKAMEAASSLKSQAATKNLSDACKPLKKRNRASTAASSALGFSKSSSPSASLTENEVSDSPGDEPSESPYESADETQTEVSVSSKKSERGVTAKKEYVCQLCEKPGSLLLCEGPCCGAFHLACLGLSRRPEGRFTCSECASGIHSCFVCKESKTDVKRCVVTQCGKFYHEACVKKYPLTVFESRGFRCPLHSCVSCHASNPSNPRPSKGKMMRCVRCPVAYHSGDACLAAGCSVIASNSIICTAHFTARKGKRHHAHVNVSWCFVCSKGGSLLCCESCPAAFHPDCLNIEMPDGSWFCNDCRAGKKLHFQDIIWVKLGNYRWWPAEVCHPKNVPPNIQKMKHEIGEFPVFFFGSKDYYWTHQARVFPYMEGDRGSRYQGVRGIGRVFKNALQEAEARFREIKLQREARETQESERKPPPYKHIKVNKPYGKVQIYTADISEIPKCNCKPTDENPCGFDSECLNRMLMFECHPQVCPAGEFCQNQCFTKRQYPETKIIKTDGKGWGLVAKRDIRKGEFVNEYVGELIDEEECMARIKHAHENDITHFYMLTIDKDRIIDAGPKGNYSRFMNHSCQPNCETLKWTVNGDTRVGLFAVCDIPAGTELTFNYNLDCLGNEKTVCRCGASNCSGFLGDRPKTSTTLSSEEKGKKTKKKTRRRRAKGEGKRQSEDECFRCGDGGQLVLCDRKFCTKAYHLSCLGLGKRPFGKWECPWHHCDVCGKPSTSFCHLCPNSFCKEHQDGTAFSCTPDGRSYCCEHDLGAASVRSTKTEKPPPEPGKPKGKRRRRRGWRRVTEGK
row,Structure (SMILES),inhibition
1,CCN1CCCC1CNc1ncnc2c1[nH]c1ccc(F)cc12 (configuration not stated),74.6% (active)
2,O=C(NCc1ccco1)c1nc(-c2ccccc2)n(-c2ccccc2)n1,59.6% (active)
3,O=C(CN1CCC(NC(=O)NCc2ccccc2)CC1)Nc1ccc2c(c1)OCCO2,-3.14% (inactive)
4,CCCOc1ccc(F)cc1-c1cc(C(=O)NCc2ccc(F)cc2)[nH]n1,19.4% (inactive)
5,CC(C)CSc1nnc(-c2cccnc2)n1Cc1ccccc1,-2.26% (inactive)
6,O=C(CSc1nc2ccccc2s1)NN=Cc1ccc(O)cc1O,9.45% (inactive)
7,O=C(NCc1cccs1)C1CCCN(S(=O)(=O)c2ccc([N+](=O)[O-])cc2)C1 (configuration not stated),-2.05% (inactive)
8,CCC(=O)N1CCc2cc(S(=O)(=O)NC(C(=O)N3CCc4ccccc4C3)C(C)C)ccc21 (configuration not stated),59.8% (active)
9,CCCCN1CCN(C(=O)c2ccc3c(c2)NC(=O)C(C)(C)O3)CC1,8.11% (inactive)
10,COc1ccc(CSc2nnc(-c3cccc(C)c3)n2C)cc1,0.584% (inactive)
11,CCOc1ccc(/C=C/C(=O)OCC(=O)c2ccccc2OC)cc1OC,-0.606% (inactive)
12,O=C(NC1CCCCCC1)C1CCN(C(=O)c2ccc(Cl)cc2)CC1,-0.793% (inactive)
13,Cc1nn(-c2ccccc2)c(Cl)c1/C=N/NC(=O)c1nn(C)cc1[N+](=O)[O-],6.06% (inactive)
14,O=C(CSc1nnc(COc2ccccc2)n1-c1ccc(Cl)cc1)Nc1ccc2c(c1)OCO2,-1.07% (inactive)
15,Cc1cccc(OCC(=O)NCCCNC(=O)c2ccccn2)c1,1.46% (inactive)
16,O=C(NCCC1=CCCCC1)C1CCN(S(=O)(=O)c2ccc(Cl)s2)CC1,-2.83% (inactive)
17,CSc1nccc(-c2ccc(S(=O)(=O)Nc3ccc(C(O)(C(F)(F)F)C(F)(F)F)cc3)s2)n1,3.98% (inactive)
18,O=C1Nc2cc(C(=O)N3CCC(N4CCCCC4)CC3)ccc2S/C1=C\c1ccccc1,50.2% (active)
19,COc1cc(C(=O)Nn2c(O)c(C3=c4ccccc4=NC3=O)sc2=S)ccc1O,51.8% (active)
20,CCn1c2ccccc2c2cc(NC(=O)CSc3nnc(-c4ccccc4)n3-c3ccc(C)cc3)ccc21,0.529% (inactive)
21,O=C(NNC(=O)c1ccc(Cl)nc1)c1ccc(Br)cc1,98.9% (active)
22,CCNC(=O)C1(C)CCCN(C(=O)c2c(C)noc2C)C1 (configuration not stated),-2.53% (inactive)
23,O=C(CSc1nc2ccccc2n1Cc1ccccc1Cl)N/N=C\c1c[nH]c2ccccc12,3% (inactive)

row,Structure (SMILES),inhibition
1,COc1ccc(-n2c(COc3ccc(C)cc3)nnc2SCC(=O)Nc2ccc(Oc3ccccc3)cc2)cc1,0.031% (inactive)
2,Cc1cc(=O)[nH]c(SCC(=O)Nc2ccc(F)cc2F)n1,-12.4% (inactive)
3,C=CCc1cccc2cc(C(=O)Nc3ccc(NC(C)=O)cc3)c(=O)oc12,52.4% (active)
4,COc1ccc(S(=O)(=O)/N=C2\C=C(NS(=O)(=O)c3ccccc3)C(=O)c3ccccc32)cc1,116% (active)
5,Cc1cccc(OCCC(=O)Nc2ccccc2C(N)=O)c1,93.5% (active)
6,COCCn1c(C)cc(C(=O)CSc2nc3ccccc3c(=O)n2C(C)COC)c1C (configuration not stated),1.34% (inactive)
7,O=C(Nc1ccccc1C(=O)Nc1ccc(F)cc1)c1ccccc1F,0.274% (inactive)
8,Cc1ccccc1-n1nc(C)c2cc(C(=O)NC3CC3)sc21,0.032% (inactive)
9,COc1ccc(OC)c(-c2csc(-c3cccs3)n2)c1,126% (active)
10,Cc1nc2cc(NC(=O)NCc3ccccc3)ccc2o1,-1.07% (inactive)
11,CN1CCN(c2ccc(S(=O)(=O)N3CCCCC3)cc2NC(=O)Cc2ccccc2F)CC1,1.27% (inactive)
12,Cc1ccc(-n2c(SCC(=O)Nc3ccc(S(=O)(=O)Nc4nccs4)cc3)nnc2-c2cccnc2)cc1,6.22% (inactive)
13,O=[N+]([O-])c1ccccc1NCc1ccc(Cl)cc1,7.1% (inactive)
14,OC[C@@H]1CN(Cc2cccs2)C[C@H](n2cnc3c(NC4CCCC4)ncnc32)O1,-1.52% (inactive)
15,CCC(=O)N1CCc2cc(S(=O)(=O)CCC(=O)N3CCN(c4ccccc4F)CC3)ccc21,-2.83% (inactive)
16,O=C(NCc1ccco1)C1CCCN(S(=O)(=O)c2ccc(Cl)s2)C1 (configuration not stated),1.68% (inactive)
17,Cc1cc(C)cc(N(CC(=O)NCCSCc2ccco2)S(C)(=O)=O)c1,7.95% (inactive)
18,C[C@H]1CCC/C=C/C(=O)c2c(O)cc(O)cc2CC(=O)O1,5.2% (inactive)
19,COC(=O)[C@@H](Cc1ccccc1)NC(=O)NCCc1ccccc1,0.664% (inactive)
20,CC(C)(C)c1ccc(CSc2nnc(-c3cccs3)o2)cc1,-3.66% (inactive)
21,Cc1cc(C)cc(C(=O)NCCN2CCOCC2)c1,4.87% (inactive)
22,CCOc1ccc(C(CC(=O)O)NC(=O)C23CC4CC(CC(C4)C2)C3)cc1OC (configuration not stated),73.2% (active)
23,CCN(CC)CCCC(C)n1c2nc(=O)[nH]c(=O)c-2nc2cc(Cl)ccc21 (configuration not stated),187% (active)

row,Structure (SMILES),inhibition
1,CC1CCN(c2ccc(C(=O)O)cc2NS(=O)(=O)c2ccc(Br)s2)CC1,1.4% (inactive)
2,COC(=O)/C=C/C(=O)NCc1ccco1,0.685% (inactive)
3,CCN1CCCC1CNC(=O)c1cc2cc(OC)c(OC)cc2[nH]1 (configuration not stated),17.7% (inactive)
4,Cc1ccc(NC(=O)Cc2cccc(F)c2)c(S(=O)(=O)N2CCOCC2)c1,-1.61% (inactive)
5,CCC(NC(=O)C1C2C=CC3(CN(Cc4ccccc4)C(=O)C13)O2)c1ccccc1 (configuration not stated),-0.276% (inactive)
6,Cc1nc2ccc(C(=O)N3CCN(C(=O)C(C)(C)C)CC3)cc2n1C1CCCC1,-2.3% (inactive)
7,O=C(CN1CCOCC1)N/N=C/c1ccc(-c2ccc(Br)cc2)o1,4.03% (inactive)
8,O=C(NCc1ccccc1)[C@@H]1CCCN1C(=O)[C@@H](NS(=O)(=O)c1ccc(F)cc1F)C1CCCCC1,-1.37% (inactive)
9,O=C(NCc1ccc(Cl)cc1)C1CCCN(c2nc3ccccc3o2)C1 (configuration not stated),-10.7% (inactive)
10,CCOc1cc(NC(=S)NCCCOC)c(OCC)cc1NC(=O)c1ccco1,1.89% (inactive)
11,Cc1ccc(-c2nc(C3CCCN(S(=O)(=O)c4ccc(Br)s4)C3)no2)cc1 (configuration not stated),-7.73% (inactive)
12,COc1ccc(-n2c(SCC(=O)Nc3ccccc3-c3ccccc3)nnc2-c2cccnc2)cc1,3.15% (inactive)
13,CCOC(=O)c1nnn(-c2nonc2OC)c1-c1ccccc1,113% (active)
14,Cc1occc1-c1nnc(SCC(=O)NC2CCCCC2)o1,0.775% (inactive)
15,O=C(CSc1nc2ccccc2s1)N=Nc1c(O)[nH]c2ccccc12,2.59% (inactive)
16,O=C1C=CC(=O)N1c1ccc(N2CCCCC2)cc1,51.2% (active)
17,Cc1ccccc1NC(=O)CCOc1ccccc1,-2.79% (inactive)
18,CC(=O)c1cc(-c2ccccc2)n(CC(=O)NC2CCCCC2)c1C,71.5% (active)
19,COc1ccccc1CNC(=O)c1cc(-c2cc(F)ccc2OC)n[nH]1,4.87% (inactive)
20,Cc1ccccc1NC(=O)COC(=O)c1ccc(Sc2ncn[nH]2)c([N+](=O)[O-])c1,-0.523% (inactive)
21,Cc1ccc(C(=O)N(Cc2ccccn2)CC2CCCO2)cc1 (configuration not stated),-6.08% (inactive)
22,Cc1cccc(N=Nc2c(C)[nH]n(-c3ccccc3)c2=O)c1,9.54% (inactive)
23,COc1cc(C(C)=O)ccc1OC(C)C(=O)Nc1ccc(S(=O)(=O)N2CCCC2)cc1 (configuration not stated),-0.04% (inactive)

row,Structure (SMILES),inhibition
1,CCOC(=O)C(=O)N(Cc1ccccc1)c1ccccc1C(=O)Nc1cc(OC)ccc1OC,3.11% (inactive)
2,CCc1nc2c(OCCOc3ccccc3)cccn2c1N(C=O)Cc1ccc(OC)cc1,-1.53% (inactive)
3,O=C(/C=C/c1ccc(Cl)cc1Cl)NCc1ccco1,57.4% (active)
4,COc1ccc(-c2ccc(C(=O)NC(C)C)c3occc23)c(C)c1,-1.69% (inactive)
5,O=C(NC(c1ccc(Cl)cc1)c1cnccn1)C1CCN(Cc2ccc(Cl)cc2)CC1 (configuration not stated),-0.128% (inactive)
6,OC(c1ccccc1)c1nc(/C=C/c2ccc(C(F)(F)F)cc2)cs1 (configuration not stated),-1.07% (inactive)
7,COc1ccc(OC)c(-c2csc(NC(=O)COC(=O)C3CC3)n2)c1,-2.87% (inactive)
8,Cc1ccc(-n2c(SCC(=O)Nc3cccc4ccccc34)nnc2-c2ccco2)cc1,-0.2% (inactive)
9,Cc1sc2ncnc(SCC(=O)NC3CCS(=O)(=O)C3)c2c1C (configuration not stated),-1.67% (inactive)
10,Cc1cc(NS(=O)(=O)c2ccc(NC(=O)CSc3nnc(SCc4ccc(F)cc4)s3)cc2)nc(C)n1,1.71% (inactive)
11,COc1ccc(C(=O)CSc2nnc(-c3cnccn3)n2-c2ccc(C)cc2)cc1,-4.12% (inactive)
12,CC(C)(C)CC(=O)Nc1nnc(SCC(=O)NCc2cccs2)s1,63.2% (active)
13,CC(=O)N1CCc2cc(S(=O)(=O)NCCC(=O)N3CCCC3)ccc21,-3.38% (inactive)
14,O=C(CN1C(=O)c2ccc([N+](=O)[O-])cc2C1=O)Nc1nnc(C2CC2)s1,57.6% (active)
15,Cc1ccccc1-n1nc(C)c2c1N=C1C(Cl)=CC(Cl)=CN1C2c1ccc(C(=O)O)cc1 (configuration not stated),51.3% (active)
16,Cc1ccc(-n2c(SCC(=O)Nc3ccc(S(=O)(=O)Nc4nccs4)cc3)nnc2-c2ccccn2)cc1,10.5% (inactive)
17,O=C(CSc1nc2sc3c(c2c(=O)n1-c1ccccc1)CCCC3)NN=Cc1ccc(OCc2ccccc2)cc1,6.16% (inactive)
18,Cc1nnc(SCC(=O)NCc2cccs2)[nH]c1=O,-1.95% (inactive)
19,O=C(NN=Cc1ccc(N2CCOCC2)cc1)c1cc2ccccc2cc1O,-0.134% (inactive)
20,CC(=O)Nc1ccc(-c2ccnc3c2CC(C(=O)NC(C)C)O3)cc1 (configuration not stated),-0.999% (inactive)
21,O=C(CN1CCCc2ccccc21)NCc1ccc(F)cc1,0.199% (inactive)
22,CC(=O)c1ccc(Nc2nc(C(N)c3ccccc3)cs2)cc1 (configuration not stated),-2.82% (inactive)
23,CCOC(=O)N1CCC(NC(=O)C(NS(=O)(=O)c2ccc3c(c2)CCN3C(=O)CC)C(C)C)CC1 (configuration not stated),17.1% (inactive)
